Read-out in test [1]: Interleukin-1 alpha (IL1a), IL1A (gene 3552)
As to the kind of experiment: BSK_IMphg_IL1a: BioMAP Diversity Plus: IMphg Assay for Interleukin-1 alpha (IL1a) Biomarker Activity (AID 2284290). To be noted: primary human endothelial cells with macrophages. In short, it runs like this:
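Human venular endothelial cells co-cultured with macrophages, IMphg system. IL-1α is measured by ELISA 24 h after dosing and fitted in the positive direction against DMSO. Cytotoxicity is assessed by SRB staining of parallel cultures.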

Read-out in test [2]: E-selectin (Homo sapiens) (UniProt P16581)
The test is described as follows: BSK_IMphg_ESelectin: BioMAP Diversity Plus: IMphg Assay for Eselectin Biomarker Activity (AID 2284291). To be noted: primary human endothelial cells with macrophages. In short, it runs like this:
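Human venular endothelial cell–macrophage co-culture, E-selectin measured by ELISA 24 h after chemical dosing. Signal fitted in the positive direction against DMSO as negative control and baseline.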

Test [3] in a line: BSK_IMphg_SRB: Viability Assessment in the BioMAP Diversity Plus: IMphg Assay (AID 2284292).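 Also: measured one day after compound addition.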 To be noted: primary human endothelial cells with macrophages. In short, it runs like this:
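Human venular endothelial cells with macrophages, 24 h after chemical dosing; total protein by 0.1% SRB staining after 10% TCA fixation, read at 560 nm. Positive-direction fitting versus DMSO baseline.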

Read-out in test [4]: Macrophage colony-stimulating factor (MCSF), CSF1 (gene 1435)
As to the kind of experiment: BSK_IMphg_MCSF: BioMAP Diversity Plus: IMphg Assay for Macrophage colony-stimulating factor (MCSF) Biomarker Activity (AID 2284293). To be noted: primary human endothelial cells with macrophages. In short, it runs like this:
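Co-culture of human venular endothelial cells and macrophages, 24 hours of chemical exposure. M-CSF quantified by ELISA, with parallel SRB total-protein staining for cytotoxicity; activity fitted relative to DMSO.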

Read-out in test [5]: Interleukin-10 (IL10), IL10 (gene 3586)
As to the kind of experiment: BSK_IMphg_IL10: BioMAP Diversity Plus: IMphg Assay for Interleukin-10 (IL10) Biomarker Activity (AID 2284294). To be noted: primary human endothelial cells with macrophages. The protocol:
BSK_IMphg is a cell-based, multiplexed-readout assay that uses venular endothelial cells and macrophages, a human vascular primary cell, with measurements taken at 24 hours after chemical dosing in a microplate: 96-well plate.BSK_IMphg_IL10 is an assay component measured in the BSK_IMphg assay. It measures IL-10 antibody related to regulation of gene expression using ELISA technology.Data from the assay component BSK_IMphg_IL10 was analyzed at the endpoint, BSK_IMphg_IL10, in the positive analysis fitting direction relative to DMSO as the negative control and baseline of activity. Using a type of binding reporter, gain or loss-of-signal activity can be used to understand protein changes. To generalize the intended target to other relatable targets, this assay endpoint is annotated to the 'cytokine' intended target family, where the subfamily is 'interleukins'.
The levels of cell surface (or secreted, indicated by the prefix "s") biomarker endpoints were measured by ELISA. Overt cytotoxicity to cells in confluent adherent cultures (all systems other than the BT system) was assessed by measuring total protein levels using sulforhodamine B (SRB) staining in parallel cultures at the time of biomarker measurements, indicated as SRB endpoints. For proliferation assays for adherent cell types, individual cell types are cultured at sub-confluence and relative cell numbers quantified by SRB staining at time points optimized for each system (48 h: 3C and CASM3C systems; 72 h: BT and HDF3CGF systems; 96 h: SAg system). SRB was performed by staining cells with 0.1% SRB after fixation with 10% TCA and reading wells at 560 nm.Viability and proliferation of PBMC (T cells) was quantified by Alamar Blue reduction for the SAg and BT systems. For PBMC viability (referred to as PBMC Cytotoxicity within the assay endpoint names), cells were plated (75,000/well in a 96-well plate) and then chemical samples added for 1 h before addition of activators, SEB and TSST-1 (20 ng/mL final concentration each). Cells were incubated for 90 h. Then, Alamar Blue (20 uL/well) (Invitrogen, Cat DAL1100) was added for 6 h, and the plates were read with a fluorescence microplate reader at 546/580 nm (excitation/emission). For PBMC proliferation, cells were plated and activated as above but incubated for only 16 h prior to addition of Alamar Blue. Plates were read after 6 h.

Test [6] can be described thus: BSK_IMphg_SRB.Mphg: Macrophage Viability Assessment in the BioMAP Diversity Plus: IMphg Assay (AID 2284295). To be noted: primary human endothelial cells with macrophages. In short, it runs like this:
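Venular endothelial cells co-cultured with macrophages, read 24 h after dosing. Total protein measured by 0.1% SRB staining after 10% TCA fixation, absorbance at 560 nm. Fitted in positive direction against DMSO baseline.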

Read-out in test [7]: Thrombomodulin, THBD (gene 7056)
The test is described as follows: BSK_LPS_Thrombomodulin: BioMAP Diversity Plus: LPS Assay for Thrombomodulin Biomarker Activity (AID 2284296). To be noted: primary human HUVEC with PBMC. In short, it runs like this:
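Human umbilical vein endothelial cells co-cultured with PBMC and stimulated with LPS; cell-surface thrombomodulin measured by ELISA 24 hours after compound. Gain or loss versus DMSO; cytotoxicity checked by SRB staining in parallel cultures.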

A short description of test [8]: IUF_NPC2c_oligodendrocyte_migration_120hr: Leibniz Research Institute for Environmental Medicine (IUF) 120-hour Neural Progenitor Cell Migration Assay for Oligodendrocyte Migration (NPC2c) (AID 2284297).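 Also: O4-positive oligodendrocyte migration distance divided by radial glia migration distance.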 In short, it runs like this:
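hNPC spheres (GW 16-19 cortex), PDL/laminin, DMEM/F12 3:1 + 1% N2, 37C. Dosing day 0–5, half feed day 3, DMSO ≤0.1%. Fixed 120 h; O4 ICC + Hoechst, HCI. Readout: mean oligodendrocyte distance from sphere edge / radial glia distance.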

Test [9] can be described thus: IUF_NPC2a_radial_glia_migration_120hr: Leibniz Research Institute for Environmental Medicine (IUF) 120-hour Neural Progenitor Cell Migration Assay for Radial Glia Migration (NPC2a) (AID 2284298). In short, it runs like this:
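Hoechst-stained nuclei imaged at 120 h; algorithm maps sphere core by densest nuclei, sets migration edge at density threshold, gives radial glia migration distance (um) per well vs DMSO. hNPC spheres (0.3 mm), PDL/laminin, DMEM/F12 3:1 + 1% N2.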

Test [10] in a line: IUF_NPC2a_radial_glia_migration_72hr: Leibniz Research Institute for Environmental Medicine (IUF) 72-hour Neural Progenitor Cell Migration Assay for Radial Glia Migration (NPC2a) (AID 2284299). In short, it runs like this:
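Primary hNPC spheres, fetal brain GW 16-19, on PDL/laminin; DMEM/F12 3:1 + 1% N2. Compound dosed day 0, 7 conc. + SC, half-medium refresh day 3. 72 h brightfield, migration distance core-to-front (um), 4 directions averaged.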

Values joined by “and” are separate entries in the source; they are usually repeats but may differ in a detail not shown here. Equal values may be shown once. Some compounds were tested as several samples or in several runs, with calls that do not always agree. Active and inactive are the calls of the source. The calls were made as follows: active = hit-call score of the fitted dose curve at least 0.9, where 1 is the maximum; inactive = score below 0.9.

Chain of E-selectin (Homo sapiens) (P16581 whole entry, looked up): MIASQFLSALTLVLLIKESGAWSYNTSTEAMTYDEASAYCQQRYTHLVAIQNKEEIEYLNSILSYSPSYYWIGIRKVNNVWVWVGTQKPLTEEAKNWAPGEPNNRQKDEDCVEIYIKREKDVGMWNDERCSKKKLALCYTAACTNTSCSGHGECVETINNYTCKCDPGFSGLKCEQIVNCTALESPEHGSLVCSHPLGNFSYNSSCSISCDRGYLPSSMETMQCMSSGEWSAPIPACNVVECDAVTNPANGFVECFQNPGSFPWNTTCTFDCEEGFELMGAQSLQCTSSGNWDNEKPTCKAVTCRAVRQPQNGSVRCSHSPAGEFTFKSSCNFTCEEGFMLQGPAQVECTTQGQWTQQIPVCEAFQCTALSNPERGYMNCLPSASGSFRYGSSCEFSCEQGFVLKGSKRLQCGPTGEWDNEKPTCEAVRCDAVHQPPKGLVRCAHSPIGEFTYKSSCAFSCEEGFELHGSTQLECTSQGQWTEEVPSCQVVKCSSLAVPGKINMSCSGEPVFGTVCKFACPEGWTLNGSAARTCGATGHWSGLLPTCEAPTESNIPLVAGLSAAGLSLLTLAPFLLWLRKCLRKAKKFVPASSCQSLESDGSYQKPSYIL

In the case of `O=S(=O)(O)C(F)(F)C(F)(F)C(F)(F)C(F)(F)F`, the result in test [1], in test [2], in [3], in [4], in test [5] and in [6] was inactive. In addition, the outcome in [7], in test [8], in test [9] and in test [10] was inactive.

In the case of `NS(=O)(=O)C(F)(F)C(F)(F)C(F)(F)C(F)(F)C(F)(F)C(F)(F)C(F)(F)C(F)(F)F`, the half-maximal activity concentration (AC50) in [1] was 53.6 µM (active) and 52.9 µM (active); in test [2] it was 39.9 µM (active) and 30 µM (active); in test [3], 51 µM (active) and 48.3 µM (active); in [4], 30 µM (active); in test [5], 48.2 µM (active) and 47.2 µM (active); in [6] it was 43.4 µM (active) and 48.1 µM (active). The AC50 in [7] was 14.5 µM (active). Further, the outcome in test [4] and in test [7] was inactive.

As for `O=C(O)C(F)(F)C(F)(F)C(F)(F)C(F)(F)C(F)(F)C(F)(F)C(F)(F)C(F)(F)C(F)(F)F`, the outcome in test [1] and in [4] was inactive. Moreover, the AC50 was 47.6 µM (active) and 50.2 µM (active) in [2]; 53.8 µM (active) and 46.6 µM (active) in [3]; 49.6 µM (active) and 45.5 µM (active) in [5]; 44.9 µM (active) and 46.2 µM (active) in test [6]; 51.4 µM (active) and 54.9 µM (active) in test [7].

In the case of `O=S(=O)(O)C(F)(F)C(F)(F)C(F)(F)C(F)(F)C(F)(F)C(F)(F)F`, the outcome in [1], in [2], in test [3], in [4], in test [6] and in test [7] was inactive. Also, the outcome in test [8], in [9] and in [10] was inactive. Besides, the AC50 is 37.6 µM (active) in test [2]; 46.3 µM (active) and 19 µM (active) in test [5].

Regarding `CO/C=C(/C(=O)OC)c1ccccc1COc1cccc(C(F)(F)F)n1`, the AC50 in test [8] was 34.6 µM (active); in test [9] it was 33 µM (active); in test [10] it was 50 µM (active).

With `COc1ccc(O)c(C(C)(C)C)c1`, in test [7], the outcome was inactive.

Take `O=C(O)C(F)(F)C(F)(F)C(F)(F)C(F)(F)C(F)(F)F`: the outcome in test [1], in test [2], in test [3], in test [4], in [5] and in test [6] was inactive. In addition, the outcome in [7] was inactive.

On to `O=C(O)C(F)(F)C(F)(F)C(F)(F)C(F)(F)C(F)(F)C(F)(F)C(F)(F)C(F)(F)F`, for which the result in [1], in [2], in test [3], in test [4], in [6] and in test [7] was inactive. Besides, the AC50 was 44.9 µM (active) in [3]; 39 µM (active) and 21.3 µM (active) in test [5]; 18 µM (active) in [6].

With `CCOP(=S)(OCC)SCSC(C)(C)C`, the compound was classed as inactive in test [8], in test [9] and in [10].

Consider `C=CC(N)=O`, for which the compound was called inactive in test [8], in test [9] and in test [10].

These data come from PubChem BioAssay (EPA / NIEHS).
